Legend:
Assay in all cases: PBM binding z-score (relative to random genomic background probes); higher = stronger binding; sequences stand for … in GC…GCGATTGACAGCGTAGAATGAAGG
[1] = system: FXR:RXRa (NR concentration 270 nM, RXRa partner concentration 90 nM)
Procedure, shortened: (§1)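 Ligand-free nuclear receptor dimers were applied to custom Agilent 4×180K protein-binding microarrays whose double-stranded probes carried direct-repeat seeds, single-nucleotide variants, half-site ablations and random human genomic background sequences in 34-nt variable regions. Incubation lasted 1 h. Binding z-scores were computed against the random background probes from regression-normalized fluorescence.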

[2] = system: LXRa:RXRa (NR concentration 270 nM, RXRa partner concentration 90 nM)
Procedure, shortened: as §1

[3] = system: LXRa homodimer (NR concentration 270 nM)
Procedure, shortened: as §1

[4] = system: LXRb:RXRa (NR concentration 270 nM, RXRa partner concentration 90 nM)
Procedure, shortened: as §1

[5] = system: LXRb homodimer (NR concentration 270 nM)
Procedure, shortened: as §1

[6] = system: PPARa:RXRa (NR concentration 270 nM, RXRa partner concentration 90 nM)
Procedure, shortened: as §1

[7] = system: PPARg:RXRa (NR concentration 180 nM, RXRa partner concentration 90 nM)
Procedure, shortened: as §1

[8] = system: PPARg:RXRa 270nM:90nM, anti-RXR (NR concentration 270 nM, RXRa partner concentration 90 nM)
Procedure, shortened: as §1

[9] = system: PPARg:RXRa 30nM:10nM, anti-RXR (NR concentration 30 nM, RXRa partner concentration 10 nM)
Procedure, shortened: as §1

[10] = system: PPARg:RXRa 90nM:30nM, anti-RXR (NR concentration 90 nM, RXRa partner concentration 30 nM)
Procedure, shortened: as §1

[11] = system: PPARg:RXRa DBDmut IVT, anti-RXR (DBD mutation: RXRa K156A/R161A, NR concentration 270 nM, RXRa partner concentration 90 nM)
Procedure, shortened: as §1

[12] = system: PPARg:RXRa IVT, anti-PPARg (NR concentration 270 nM, RXRa partner concentration 90 nM)
Procedure, shortened: as §1

[13] = system: PPARg DBDmut:RXRa IVT, anti-PPARg (DBD mutation: PPARg1 K132A/R137A, NR concentration 270 nM, RXRa partner concentration 90 nM)
Procedure, shortened: as §1

[14] = system: PPARg DBDmut IVT, anti-PPARg (DBD mutation: PPARg1 K132A/R137A, NR concentration 270 nM)
Procedure, shortened: as §1

[15] = system: PPARg homodimer (NR concentration 180 nM)
Procedure, shortened: as §1

[16] = system: PXR:RXRa (NR concentration 270 nM, RXRa partner concentration 90 nM)
Procedure, shortened: as §1

[17] = system: PXR homodimer (NR concentration 270 nM)
Procedure, shortened: as §1

[18] = system: RARa:RXR (NR concentration 270 nM, RXRa partner concentration 90 nM)
Procedure, shortened: as §1

[19] = system: RARa homodimer (NR concentration 270 nM)
Procedure, shortened: as §1

[20] = system: RARb:RXRa (NR concentration 270 nM, RXRa partner concentration 90 nM)
Procedure, shortened: as §1

Sequence	PBM binding z-score [1]	PBM binding z-score [2]	PBM binding z-score [3]	PBM binding z-score [4]	PBM binding z-score [5]	PBM binding z-score [6]	PBM binding z-score [7]	PBM binding z-score [8]	PBM binding z-score [9]	PBM binding z-score [10]	PBM binding z-score [11]	PBM binding z-score [12]	PBM binding z-score [13]	PBM binding z-score [14]	PBM binding z-score [15]	PBM binding z-score [16]	PBM binding z-score [17]	PBM binding z-score [18]	PBM binding z-score [19]	PBM binding z-score [20]
AGAACGAGGGCAATGAGTTGAAAGCACGGGTGGC	0.345	0.43	-0.528	-0.0192	-0.804	1.57	1.36	1.21	-0.135	0.569	3.01	2.76	0.626	-0.78	0.52	1.67	5.02	0.551	-0.34	2.03
ATCTCTAGGTAAGACTCAGTACAGTGAAGAACGC	0.589	0.377	0.528	0.101	0.88	0.1	0.293	-0.0568	0.341	0.016	1.66	1.18	0.455	1.12	1.13	-0.0434	0.717	0.344	1.32	0.147
ACAGACAGGTAAGTGAAGGTAACTCAGCTGGACG	0.106	0.0707	-0.103	-0.313	-0.579	-0.355	0.687	-0.165	-0.141	-0.389	-0.107	0.305	0.744	-0.0686	-0.111	-0.306	0.283	-0.575	0.213	0.109
CCTGCTAGGTCAATGGGCAGCTAAAGCAGCTCGC	1.94	1.62	-0.481	0.861	-0.588	2.59	2.02	3.18	0.64	2.19	3.7	3.4	-0.844	-1.02	0.228	0.352	-0.589	1.07	-0.679	3.6
ACAGACATGTGATGAAGGTAACTCAGGCTATCAT	0.000592	-0.0384	-0.258	-0.35	-0.283	-0.131	0.611	-0.0726	-0.0978	0.0328	-0.334	0.139	0.595	0.868	-0.0569	-0.448	-0.319	-0.161	-0.142	-0.338
AATACAGGGTAATCGTAGGCCAGAGTACGCACAG	0.175	1.34	-0.0914	0.309	-0.0115	0.447	1.25	0.792	0.499	0.377	2.12	2.19	0.939	0.00215	-0.0424	0.0668	0.0801	0.578	0.101	0.525
AACGAAAGGTCGAGGTGAGTATAGAGAAAGGGAA	4.3	3.7	-0.0292	2.86	0.0857	4.71	3.34	3.82	1.16	2.59	0.47	2.34	0.731	0.177	1.1	2.6	0.272	3.51	0.313	4.23
GATACAGGGTCAGCTAGCGGCCAGAGTATGGAAA	4.95	2.67	-0.847	2.34	-0.774	4.56	3.77	3.29	0.52	2.01	1.01	2.05	0.0696	-0.868	1.51	2.37	-0.651	3.79	0.418	3.96
GTACCAAGGTGAATAGGTAGTTGATGAGTAGGCG	0.274	0.228	0.0287	0.0207	-0.534	0.934	0.795	0.782	0.189	0.453	1.51	1.76	0.536	0.507	0.398	-0.196	-0.0218	0.256	0.745	1.1
AGTCAAAGATCATCTAGGTAACGTAAGATATGCT	-0.125	0.0142	-0.0346	-0.0476	-0.391	0.828	1.67	1.54	0.643	1.16	0.742	2.23	0.348	0.62	-0.382	-0.211	-0.246	0.277	0.136	0.0858
CCTACAGGGCCATCAGGTCATTGATATCAACGTT	1.88	1.31	0.875	1.51	-0.272	2	0.835	1.04	0.253	0.77	0.49	1.32	-0.452	-0.51	1.27	1.71	0.581	1.89	0.0859	2.38
GCTAGTTGGTCAGTAAAAGGTCATACACCGGTCG	3.17	4.37	5.64	3.93	0.896	4.45	2.95	4.03	2.15	3.55	0.651	2.38	-0.0949	-0.0441	3.01	4.5	1.09	5.05	1.09	3.94
TCAGACAGGTGAAGGTCACTCAGGTACGCAGTCG	3.13	3.62	1.36	3.13	0.146	3.72	2.39	3.12	3.84	3.76	3.07	2.84	0.351	0.266	2.38	4.02	0.556	3.78	0.971	4.01
GCTTGTAGATCAAGTTTAAGAAAGACTAAGCTAA	-0.477	-0.231	-0.318	-0.15	-0.39	0.142	-0.204	-0.0876	-0.116	-0.107	0.956	0.313	0.0425	0.223	-0.136	0.206	0.211	0.203	-0.548	-0.0982

Source: the supplement of paper PMC6555819
